Compounds without any hit were thinned out: in the full panel of roughly 79,000, 15% have a hit. Unmarked numbers belong to inactive results. No stated cut-off is given here; in the data, active means growth inhibition above about 70%; inactive means the rest. Residues, ends and D or L forms follow the SMILES beside them. *: point of attachment. Fmoc = O=C(OCC1c2ccccc2-c2ccccc21)*; Boc = CC(C)(C)OC(=O)*
experiment: NCI Yeast Anticancer Drug Screen. Data for the wt1 strain (AID 149);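 further: 0% = growth of vehicle-treated wt1 cultures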; conditions: S. cerevisiae wt1 strain (SPY 50644) growth inhibition; at 1.2 µM; stronger effect = higher value
Method in brief: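 Growth inhibition read against vehicle controls after compound exposure of the wt1 yeast strain.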

Compound	growth inhibition
CC(C)OP(=O)(OC(C)C)/C(Cl)=N/Nc1ccc([N+](=O)[O-])cc1	-10%
CCCCCCNCCCNc1c2cc(OC)ccc2nc2cccc([N+](=O)[O-])c12	1%
CN(C)CCNCCCNc1c2ccccc2nc2cccc([N+](=O)[O-])c12	-14%
O=[N+]([O-])c1ccc(/C=C\c2ccc3c(c2)OCO3)c([N+](=O)[O-])c1	-2%
O=C1c2ccccc2N2OC3(N4CCCC4)CCCCC3C12c1ccccc1 (centres undefined)	6%
CC(C)OC(=O)NNc1cc(Cl)ccc1Cl	-2%
Cc1oc2ccccc2c(=O)c1Cn1nnc2ccccc21	-2%
CC1(C)OC(=O)C(=Cc2ccc([N+](=O)[O-])s2)C(=O)O1	-28%
OC(Cc1cccc2ccccc12)CN1CCC(c2ccccc2)CC1 (centres undefined)	12%
C1=CCN([B-](c2ccccc2)[C+]2CCCCC2)C=C1	-1%
CCCNC(=O)OCc1c(COC(=O)NCCC)c(-c2ccc(Cl)c(Cl)c2)n2c1CCC2	-25%
CC1(C)CC(=O)C(C(=O)Nc2cccs2)=C(O)C1	21%
O=C(NO)c1coc2ccccc2c1=O	4%
COc1ccc(C(C)c2cc3c(cc2OCC(C)=O)OCO3)cc1 (centres undefined)	-2%
CCS(=O)(=O)Nc1ccc(Nc2c3ccccc3nc3ccccc23)c(OC)c1	-36%
CC1=NN(C(=O)c2ccccc2O)C(=O)/C1=C/c1ccco1	21%
O=C1C=C(Br)C(=O)c2ccccc21	10%
C[N+](C)([O-])CCCNc1c2ccccc2nc2cccc([N+](=O)[O-])c12	-3%
Cc1cccc2c(NCCCN(C)C)c3c([N+](=O)[O-])ccc(C)c3nc12	5%
OC1(c2ccccc2)C2CC=CC2C1(c1ccccc1)c1ccccc1 (centres undefined)	-4%
C[n+]1c(-c2ccc(/C=N/NC(=O)c3ccc(C(=O)N/N=C/c4ccc(-c5cn6ccccc6[n+]5C)cc4)cc3)cc2)cn2ccccc21	9%
CCN(CC)CCC(=O)Nc1ccc2sc3ccccc3c(=O)c2n1	-4%
O=[N+]([O-])c1ccc2nc(=S)[nH]n2c1	-3%
O=C(c1ccccc1)[C@H]1Nc2ccc(Cl)cc2[C@H]2OCCC[C@@H]12	-7%
COc1cc([N+](=O)[O-])c2ncccc2c1Br	-1%
O=S(=O)(c1cccc(C(F)(F)F)c1)N1c2ccccc2-n2cccc2C1c1cccnc1 (centres undefined)	-22%
CC(C)(C)OC(=O)NCCCCC(NC(=O)C(Cc1c[nH]c2ccccc12)NC(=O)OCC1c2ccccc2-c2ccccc21)C(=O)O (centres undefined) (Fmoc-Trp-Lys(Boc)-OH; configuration not given here)	-2%

same assay, conditions: S. cerevisiae wt1 strain (SPY 50644) growth inhibition; at 3.7 µM; stronger effect = higher value

Compound	growth inhibition
CC(C)OP(=O)(OC(C)C)/C(Cl)=N/Nc1ccc([N+](=O)[O-])cc1	-10%
CCCCCCNCCCNc1c2cc(OC)ccc2nc2cccc([N+](=O)[O-])c12	1%
CN(C)CCNCCCNc1c2ccccc2nc2cccc([N+](=O)[O-])c12	9%
O=[N+]([O-])c1ccc(/C=C\c2ccc3c(c2)OCO3)c([N+](=O)[O-])c1	-2%
O=C1c2ccccc2N2OC3(N4CCCC4)CCCCC3C12c1ccccc1 (centres undefined)	-9%
CC(C)OC(=O)NNc1cc(Cl)ccc1Cl	5%
Cc1oc2ccccc2c(=O)c1Cn1nnc2ccccc21	-1%
CC1(C)OC(=O)C(=Cc2ccc([N+](=O)[O-])s2)C(=O)O1	-33%
OC(Cc1cccc2ccccc12)CN1CCC(c2ccccc2)CC1 (centres undefined)	28%
C1=CCN([B-](c2ccccc2)[C+]2CCCCC2)C=C1	-2%
CCCNC(=O)OCc1c(COC(=O)NCCC)c(-c2ccc(Cl)c(Cl)c2)n2c1CCC2	-38%
CC1(C)CC(=O)C(C(=O)Nc2cccs2)=C(O)C1	28%
O=C(NO)c1coc2ccccc2c1=O	-3%
COc1ccc(C(C)c2cc3c(cc2OCC(C)=O)OCO3)cc1 (centres undefined)	-3%
CCS(=O)(=O)Nc1ccc(Nc2c3ccccc3nc3ccccc23)c(OC)c1	-42%
CC1=NN(C(=O)c2ccccc2O)C(=O)/C1=C/c1ccco1	30%
O=C1C=C(Br)C(=O)c2ccccc21	23%
C[N+](C)([O-])CCCNc1c2ccccc2nc2cccc([N+](=O)[O-])c12	7%
Cc1cccc2c(NCCCN(C)C)c3c([N+](=O)[O-])ccc(C)c3nc12	13%
OC1(c2ccccc2)C2CC=CC2C1(c1ccccc1)c1ccccc1 (centres undefined)	-7%
C[n+]1c(-c2ccc(/C=N/NC(=O)c3ccc(C(=O)N/N=C/c4ccc(-c5cn6ccccc6[n+]5C)cc4)cc3)cc2)cn2ccccc21	16%
CCN(CC)CCC(=O)Nc1ccc2sc3ccccc3c(=O)c2n1	-2%
O=[N+]([O-])c1ccc2nc(=S)[nH]n2c1	-2%
O=C(c1ccccc1)[C@H]1Nc2ccc(Cl)cc2[C@H]2OCCC[C@@H]12	-6%
COc1cc([N+](=O)[O-])c2ncccc2c1Br	-7%
O=S(=O)(c1cccc(C(F)(F)F)c1)N1c2ccccc2-n2cccc2C1c1cccnc1 (centres undefined)	-8%
CC(C)(C)OC(=O)NCCCCC(NC(=O)C(Cc1c[nH]c2ccccc12)NC(=O)OCC1c2ccccc2-c2ccccc21)C(=O)O (centres undefined) (Fmoc-Trp-Lys(Boc)-OH; configuration not given here)	-2%

Source: PubChem BioAssay (NCI)
